Measurements: PubChem BioAssay AID2069 (Sanford-Burnham Center for Chemical Genomics, 2009)
Among all 1,200 compounds or so, about 210 (18%) were called active. These entries were drawn from the full list. A number with no mark means an inactive call. Rule as the data show it: active = inhibition above about 30%; inactive = the rest.

Assay: HTRF signal interference by compounds, confirmation, artefact control for SUMOylation inhibitor project, biochemical, uHTS (AID 2069)
Settings: HTRF interference counterscreen, fluorescence, at 35 µM, active compounds read high

Compound	inhibition
NC(=O)CC(NC(=O)Cc1ccc(Br)cc1)c1ccc(NCCc2ccccc2F)c([N+](=O)[O-])c1 (configuration not stated)	5.95%
Cn1cc2ccc(N)cc2n1	2.15%
COC(=O)c1scc(C)c1NC(=O)C(Cl)c1ccccc1 (configuration not stated)	0.85%
N#Cc1c(-c2ccc(Cl)cc2)cc(-c2cccs2)nc1SCC(=O)O	-4.9%
CCc1nc2sc(C(C)=O)c(N)c2c2c1CCCC2	9.65%
Oc1ccc(N=Cc2c(O)ccc3ccccc23)cc1	10.2%
O=C1C=C(N(CCO)Cc2ccccc2)c2ccccc2C1=O	50.4% (active)
COCCN(CCOC)c1nc(N)c2c(N)nc3c(c2c1C#N)CC(=O)N3Cc1ccc(Cl)cc1	27.9%
COc1ccc(-c2cc(-c3ccccc3)n3ncnc3n2)cc1	53.7% (active)
Cc1ccc2oc(-c3ccc(C)c(NC(=O)Cc4cccs4)c3)nc2c1	22.6%
O=C(COc1ccc(Cl)cc1)Nc1nnc(-c2ccc3c(c2)CCCC3)o1	-7.05%
O=C(CC1CS(=O)(=O)CC1CC(=O)Oc1ccccc1F)Oc1ccccc1F (configuration not stated)	5.6%
CC(C)CC(=O)Nc1ccc(C(=O)Cn2nc(C(=O)O)c3ccccc3c2=O)cc1	-7.35%
CCOc1cc(CNc2ccccc2SC)ccc1O	-6.3%
O=C(CCc1ccccc1)NNc1cc(N2CCCCC2)nc(N2CCCCC2)n1	14.2%
CC1=NN(c2ccccc2)C(=O)/C1=C/c1cccs1	-3.6%
O=c1cc2c(=O)oc3cc(O)c(O)oc3c2c(O)c1O	-3.8%
O=c1[nH]c(=S)[nH]c(O)c1N=Nc1ccc(-c2ccccc2)cc1[N+](=O)[O-]	16.1%
O=C1N/C(=N/N=C/c2ccccc2O)SC1Cc1ccc(F)cc1 (configuration not stated)	64% (active)
CN(CCC#N)C(=O)COC(=O)c1c2c(nc3ccccc13)/C(=C/c1ccco1)CC2	36.5% (active)
Cc1ccccc1N=Cc1cccc(O)c1O	-6.55%
Cc1ccc(NC(=O)CCC(=O)OCC(=O)c2ccc(-c3ccccc3)cc2)cc1	-1.75%
CC1CCN(C2=C(NS(=O)(=O)c3ccc(Br)cc3)C(=O)c3ccccc3C2=O)CC1	7.4%
Cn1c(C(=O)N2CCN(C(=O)c3ccco3)CC2)cc2c(=O)n3ccccc3nc21	57.9% (active)
CCCCn1c(=O)[nH]c2nc3cc(N)ccc3nc2c1=O	43.9% (active)

Compound	inhibition
CCCCCC(=O)Nc1ccc(-c2cn3cccnc3n2)cc1	49.3% (active)
NNc1nc2c(Cl)ccc(Cl)c2s1	-0.55%
CCN(C(=S)Nc1cc(S(=O)(=O)N2CCOCC2)ccc1Cl)c1cccc2ccccc12	-26.1%
O=C(c1csc(Nc2cccc3ccccc23)n1)N1CCCC1	23.1%
CC(=O)Oc1c(/C=C(\C#N)C(N)=O)[nH]c2ccccc12	-17.9%
COc1ccc(-c2cc(=O)[nH][nH]2)cc1	2.7%
O=C(Nc1ccccc1)c1ccccc1CCc1ccccc1	2.45%
COc1ccc(N=C2NC(=O)/C(=C\c3ccco3)S2)cc1	4.75%
CCOc1ccc(C=Nc2cccc3ncccc23)cc1	-2.35%
O=c1c(-c2ccccc2)coc2c(CN3CCCC3)c(O)ccc12	42% (active)
COC1=C(Nc2ccccc2OC)C(=O)c2ccccc2C1=O	-37.9%
CCCCn1c(=O)[nH]c(=O)c2c1nc(-c1ccc(-c3ccc(F)cc3)o1)n2C	21.7%
COc1ccc(C2=NN(C(=O)c3cccs3)C(c3ccccc3O)C2)cc1 (configuration not stated)	8.65%
COc1cccc(OC)c1C(=O)N1CCNCC1	-12.3%
N=C1S/C(=C\c2ccc(O)cc2)C(=O)N1c1ccc(F)cc1	14.8%
CC1=Nc2nc(N3CCCCC3)c(C#N)c3c4c(nc(c23)N1)N(c1ccc(C(C)C)cc1)C(=O)C4	15.2%
Cc1nc2ccc(NC(=O)NCc3ccco3)cc2s1	31.5% (active)
Cc1ccc(C)c(S(=O)(=O)c2c(N)n(/N=C/c3ccco3)c3nc4ccccc4nc23)c1	-11.7%
S=c1[nH]nc(-c2ccncc2)n1/N=C/c1ccccc1Cl	-1.75%
O=C(O)COc1ccccc1C(Nc1cccnc1)c1cc(Cl)c2cccnc2c1O (configuration not stated)	30.4% (active)
CC(C)=CCC1=C(OCC(=O)O)C(=O)c2ccccc2C1=O	-6.2%
CC(=O)c1ccc(NC(=O)Nc2cccnc2)cc1	41.8% (active)
COc1ccc(-n2c3nc4ccccc4nc3c3c(=N)oc(C)nc32)cc1	-1.2%
CCCCn1c(NC(C)=O)c(C#N)c2nc3ccccc3nc21	33% (active)
C=CCN1C(=O)N(CC=C)c2cccc3cccc1c23	-6.45%

Compound	inhibition
Cc1cc(C)cc(NC(=S)Nc2cccc3ccccc23)c1	-13.7%
O=S(=O)(Nc1cc2nc3ccccc3nc2n1Cc1ccccc1)c1ccc(Cl)cc1	24.5%
N#CC1=C(N)N2C(=C(C#N)C1c1ccc(Br)cc1)Nc1ccccc12 (configuration not stated)	7.05%
Cc1nc2ccc(-c3nc4cc(N)ccc4o3)cc2[nH]1	54.3% (active)
O=C(NC1(O)C(=O)c2ccccc2C1=O)c1c(Cl)cccc1Cl	50.4% (active)
COc1ccc(C(=O)CSc2nnc(-c3ccco3)c(-c3ccco3)n2)cc1	-2.15%
N#Cc1c(N)nc2c(c1-c1ccc3c(c1)OCO3)CCc1ccccc1-2	13.8%
Cc1ccccc1-c1nc2cc(N)ccc2o1	46.2% (active)
N#Cc1c(N(CCO)CCO)nc(N)c2c(N)nc3c(c12)CC(=O)N3Cc1cccs1	25.1%
CC(=O)Nc1ccc(S(=O)(=O)Nc2cccn(Cc3ccc(C)cc3)c2=O)cc1	1.85%
COc1cc2c(-c3ccc(O)cc3)nc3c(c(C)nn3-c3ccccc3)c2cc1OC	9.45%
COCCn1c(-c2ccco2)nc2nc3ccccc3nc21	12.7%
O=C(O)c1ccc(NS(=O)(=O)c2ccc3c(c2)C2C=CCC2C(c2ccccc2F)N3)cc1 (configuration not stated)	3.15%
COCCNC(=O)Nc1ccc2nc(-c3ccco3)c(-c3ccco3)nc2c1	52.4% (active)
Cc1ccc(N2CSC3=C(C#N)C(c4cccs4)CC(=O)N3C2)cc1 (configuration not stated)	-28.4%
O=C1C=C(O)CC(c2ccco2)C1 (configuration not stated)	5.85%
CN(C)c1cc(N/N=C/c2ccccc2C(F)(F)F)nc(N(C)C)n1	-2.9%
Cc1[nH][nH]c(=O)c1C(c1ccc(-c2ccccc2C(=O)O)o1)c1c(C)[nH][nH]c1=O	9.65%
CC1=NN(c2ccc(Cl)cc2)C(=O)C1C(c1ccccc1O)c1c(C)[nH]n(-c2ccc(Cl)cc2)c1=O (configuration not stated)	-12.7%
CC1=C(C#N)C(=O)NC(=O)/C1=C\c1ccc(-c2cc(C)c(C)cc2[N+](=O)[O-])o1	9.4%
N#C/C(=C\c1ccc(-c2ccc([N+](=O)[O-])cc2)o1)C(=O)Nc1nc(-c2cccs2)cs1	0.8%
COCCCNC(=O)c1cccn2c(=O)c3cc4ccccc4cc3nc12	13.3%
Cn1c(=O)c(Nc2ccc(O)cc2)c2c3c(cccc31)C(=O)c1ccccc1-2	-3.25%
N#CC1=C(SCC(=O)NC23CC4CC(CC(C4)C2)C3)NC(=O)C(C#N)C12CCCCC2 (configuration not stated)	4.6%
O=C(Nc1ccc2nsnc2c1)N1CCCCC1	12.4%

Compound	inhibition
CCOc1ccc(/C=C2/SC(=S)N(CCC(=O)Nc3ccc(C(=O)O)cc3)C2=O)cc1	4.55%
Oc1ccc(NCc2cccc(OCc3ccccc3)c2)cc1	-19.4%
Cc1occc1C(=O)N1CCN(c2ccccc2)CC1	0.55%
Cc1nn2cc(-c3ccccc3)nc2[nH]c1=O	62.4% (active)
COc1cc2c(cc1OC)C(C)=NC1(CCCCC1)C2	31.6% (active)
O=C(Nc1nc(-c2ccccc2)cs1)c1ccccc1NS(=O)(=O)c1ccc(F)cc1	9.2%
O=C(Nc1ccc(Cl)c(Cl)c1)Nn1cnnc1	41.3% (active)
COc1ccc(NC(=O)C(=O)N/N=C\c2ccc(CNC(=O)C(=O)Nc3ccc(C)c(C)c3)o2)c(OC)c1	15.9%
CCc1nn(CC(=O)NC(C)CCc2ccccc2)c(=O)c2cc3cc(F)ccc3n12 (configuration not stated)	16.4%
O=C(Nc1nnc(-c2ccccc2SCc2ccccc2F)s1)Nc1ccccc1F	0.75%
O=C(O)c1ccc(C(=O)Nc2cccc3ccccc23)c(C(=O)O)c1	4.4%
CC(=O)Nc1ccc(-c2cn3cccnc3n2)cc1	52.3% (active)
CCOC(=O)Cn1c2ccc(OC)cc2c2nc3ccccc3nc21	53.6% (active)
O=c1c2cc(N3CCOCC3)ccc2[nH]c(=S)n1Cc1ccccn1	56.3% (active)
Cc1c2c(=O)n(-c3nc4ccccc4s3)nc-2cc(O)n1Cc1ccccc1	-12.7%
Cc1c(N2C(=O)c3ccc4c5c(ccc(c35)C2=O)CC4)c(=O)n(-c2ccccc2)n1C	39.8% (active)
NS(=O)(=O)c1ccc(-c2ccc(/C=C3\NC(=S)NC3=O)o2)cc1	-17.4%
Cc1nn(-c2ccccc2)c2sc(C(=O)NNC(=O)COc3ccccc3)cc12	10.2%
COc1ccc(C)c2sc(NC(=O)c3cccc(N4C(=O)CCC4=O)c3)nc12	21%
O=c1cc(CSc2nnnn2-c2ccccc2)nc(Nc2ccc(F)cc2)[nH]1	3.3%
O=C(Nc1cccc2nsnc12)c1ccc(-c2ccc(Br)cc2)o1	22.6%
N=C1/C(=C/c2cccn2Cc2ccc(Cl)cc2)C(=O)N=C2SC=CN12	18.8%
